Results published in paper PMC4336329 (PLoS ONE, 2015).
Out of some 310,000 compounds screened, about 14,000 (4.5%) showed an effect of 50% or more. The effect is printed as a negative number. The sample holds strong results, similar compounds and a random draw of the others, so the mix is not that of the screen.

Biological target: human ether-à-go-go-related gene (hERG) potassium channel (human, UniProt Q12809)
Assay: primary screen, population patch clamp on CHO cells stably expressing hERG; higher = less effect of the substance
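Also: peak tail current of the secondary pulse compared with the same well before compound.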

Sequence of human ether-à-go-go-related gene (hERG) potassium channel (Q12809 whole entry, looked up): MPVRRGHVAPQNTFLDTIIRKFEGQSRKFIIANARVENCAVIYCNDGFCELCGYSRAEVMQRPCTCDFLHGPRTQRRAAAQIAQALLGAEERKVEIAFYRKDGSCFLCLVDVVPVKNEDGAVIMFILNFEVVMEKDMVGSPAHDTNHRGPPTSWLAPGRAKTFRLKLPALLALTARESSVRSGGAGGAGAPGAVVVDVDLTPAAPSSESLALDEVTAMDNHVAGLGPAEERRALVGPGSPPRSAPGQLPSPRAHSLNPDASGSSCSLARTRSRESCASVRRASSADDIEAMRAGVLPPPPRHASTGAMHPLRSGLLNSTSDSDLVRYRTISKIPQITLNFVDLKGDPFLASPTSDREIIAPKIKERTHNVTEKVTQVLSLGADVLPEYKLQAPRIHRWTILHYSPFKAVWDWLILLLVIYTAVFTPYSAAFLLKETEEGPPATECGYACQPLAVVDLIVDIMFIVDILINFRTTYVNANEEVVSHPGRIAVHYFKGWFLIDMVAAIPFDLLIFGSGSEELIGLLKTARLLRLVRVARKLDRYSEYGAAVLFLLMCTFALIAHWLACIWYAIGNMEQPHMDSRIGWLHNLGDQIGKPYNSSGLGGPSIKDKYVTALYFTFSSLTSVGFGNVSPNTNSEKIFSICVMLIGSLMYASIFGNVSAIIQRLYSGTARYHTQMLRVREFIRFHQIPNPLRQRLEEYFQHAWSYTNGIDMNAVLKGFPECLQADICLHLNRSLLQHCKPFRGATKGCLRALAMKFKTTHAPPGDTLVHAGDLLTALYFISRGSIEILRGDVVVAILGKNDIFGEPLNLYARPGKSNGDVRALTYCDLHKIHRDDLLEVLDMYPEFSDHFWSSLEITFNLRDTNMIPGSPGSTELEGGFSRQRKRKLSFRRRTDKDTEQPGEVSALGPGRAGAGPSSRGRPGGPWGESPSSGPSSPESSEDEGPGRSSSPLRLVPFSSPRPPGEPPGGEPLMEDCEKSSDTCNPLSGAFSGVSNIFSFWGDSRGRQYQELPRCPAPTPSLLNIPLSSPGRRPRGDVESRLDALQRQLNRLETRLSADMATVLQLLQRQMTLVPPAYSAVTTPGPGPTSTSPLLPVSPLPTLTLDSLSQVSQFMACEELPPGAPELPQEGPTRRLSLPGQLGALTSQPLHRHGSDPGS

Compound	hERG current change (%, negative = inhibition) at 10uM [%]
CCCCCCCCCC[n+]1cccc(C(=O)N(CC)CC)c1.[Br-]	-0.215
Cc1cc(NC(=O)CSc2nc3c(sc4ccccc43)c(=O)n2CCCN2CCOCC2)n[nH]1	2
CC[C@]1(c2ccccc2)C(=O)N(C(=O)OC)N1C(=O)OC	25.2
COc1ccc(-c2[nH]ncc2CN2CCCCCCC2)c(OC)c1	-54.7
Cc1ccc(C)c(C(=O)Nc2c(C(N)=O)oc3ccccc23)c1	5.52
CCS(=O)(=O)N1CCN(C2CCC(c3ccccc3)CC2)CC1.O=C(O)C(=O)O (stereo not drawn)	-17.2
Cc1ccc2oc(=O)c3cc(C(=O)NCCCN4C(C)CCCC4C)sc3c2c1 (stereo not drawn)	-61.6
Cc1ccc(C(=O)N/C(=C\c2cccs2)C(=O)N2CCOCC2)cc1C	-19
O=C(CCNC(=O)Cn1ccc2ccccc2c1=O)NCCN1CCN(c2ccccc2F)CC1	6.8
COc1ccccc1NC(=O)CC(c1ccc(OC(C)C)cc1)c1ccccc1OC (stereo not drawn)	-1.62
O=C(Cn1c(=O)c2cccn2c2cccnc21)NCCCN1CCN(c2ccc(F)cc2)CC1	-76.4
CCOc1ccc(N2CC(C(=O)N3CCCCCC3)CC2=O)cc1 (stereo not drawn)	-7.34
Cl.NCCSC1CC(=O)N(Cc2ccc(F)cc2)C1=O (stereo not drawn)	-20.4
C=C1CCC[C@]2(C)C[C@H]3OC(=O)C(CNC(C)CC)[C@H]3CC12 (stereo partly drawn)	0.523
CCOC(=O)N1CCN(c2c(-c3ccc(C)cc3)c(=O)c2=O)CC1	-29.7
O=C(c1ccccc1F)N1CCC(N2CCCCCC2)CC1	-10.3
COc1ccc(NC(=O)c2cn(CCC#N)nc2-c2ccc([N+](=O)[O-])cc2)cc1	2.58
COc1cccc(NC(=O)NCC2CCN(Cc3ccc(F)cc3)CC2)c1	-47.4
COC(=O)C(C#N)c1nc2ccccc2nc1N1CCN(Cc2ccc3c(c2)OCO3)CC1 (stereo not drawn)	-2.48
Cc1ccc(C(CC(=O)N2CCNCC2)c2ccccc2)c(O)c1C (stereo not drawn)	-63.8
CCOC(=O)CSc1nc2c(c(=O)[nH]c(=O)n2C)n1C/C=C(/C)Cl	-43.7

Compound	hERG current change (%, negative = inhibition) at 10uM [%]
O=C(NC(=S)Nc1ccc(Oc2ccc(Cl)cc2)cc1)c1ccccc1	10.7
COc1ccc(N2C(=O)CC(N3CCN(c4ccc(Cl)cc4)CC3)C2=O)cc1 (stereo not drawn)	-4.94
CN(C)c1ccc(/C=C(\NC(=O)c2ccccc2)C(=O)NCCCN2CCOCC2)cc1	-10.4
CCOc1ccc(Nc2ncnc(N)n2)cc1	10.3
COc1ccc(CN(Cc2ccccn2)C(=O)CN2C(=O)C(C)Oc3ccccc32)cc1 (stereo not drawn)	-3.36
CCc1ccc2c(c1)C1(SC(NC(C)=O)=NN1C(C)=O)C(=O)N2CC (stereo not drawn)	-0.0665
CCN1C(=O)/C(=C2/C=Cc3cc(C)ccc3N2CC)N(C)C1=S	-54.8
CN1CCN(Cc2nc3ccccc3c(=O)n2CC#N)CC1	-2.87
COc1cc(OC)cc(-c2c(-c3cccs3)c3cc(-c4ccn[nH]4)ccc3n2C)c1	7.72
CCOC(=O)CSc1nc(=O)n2ccccc2n1	13.2
CN(C)CCNC(C(=O)Nc1cc(Cl)cc(Cl)c1)c1ccccc1 (stereo not drawn)	-45.6
COc1ccc(NC(=O)COC(=O)CNS(=O)(=O)c2ccc(F)c(F)c2F)cc1OC	21.3
O=C(OCC1OC(Oc2ccc(O)cc2)C(O)C(O)C1O)c1ccccc1 (stereo not drawn)	14.5
O=C(COc1ncnc2c(Cl)cc(Cl)cc12)NCCC1=CCCCC1	12.4
CC(OC(=O)c1ccccc1NCc1ccco1)C(=O)Nc1ncc(Cl)cc1Cl (stereo not drawn)	2.95
Cc1cc(C)cc(Oc2c(C(F)(F)F)oc3cc(OCC(=O)O)ccc3c2=O)c1	4.25
C=CCN1C(=O)c2ccc(C(=O)OCC(=O)N3CCN(c4ccccc4)CC3)cc2C1=O	7.02
Cc1ccn2cc(-c3cnoc3C)nc2c1	6.49
O=C(CC1(c2ccc(Cl)cc2)C2CC3CC(C2)CC1C3)NCCO (stereo not drawn)	-7.17
CN1CCc2c1nc1ccccc1c2NC(=O)CN1CCCC1	-1.61
Cc1ccc(S(=O)(=O)N2CCC(=O)N(C(COCc3ccccc3)C(C)C)CC2)cc1 (stereo not drawn)	-23.2

Compound	hERG current change (%, negative = inhibition) at 10uM [%]
Cn1c(=O)oc2cc(S(=O)(=O)CCC(=O)NCCc3ccccc3)ccc21	7.46
O=C(CN1C(=O)COc2ccc(S(=O)(=O)N3CCOCC3)cc21)NCc1ccccn1	-1.38
CC(C)Cc1ccc(CN2CCCC(NC(=O)CCn3cnnn3)C2)cc1 (stereo not drawn)	-46.2
O=C(c1ccc(-c2ccccc2)c(F)c1)C1CCCN(C(=O)c2cncs2)C1 (stereo not drawn)	-18.4
O=C(NCCc1ccccc1)C(=O)NCC(c1ccco1)N1CCOCC1 (stereo not drawn)	23.8
CCc1cc2c(cc3c(=O)n(CC(=O)NCCCN(CC)CC)nc(CC)n32)s1	-34.9
Cc1cccc(-c2ncc(CN3CCCC(CO)(Cc4cccc(Cl)c4)C3)cn2)c1 (stereo not drawn)	-20.6
C=CCN1CCN(C(=O)CCCc2ccccc2)CC1	26.1
Cc1ccc(N2CC(C(=O)N3CCC4(CC3)CC(=O)c3ccccc3O4)CC2=O)cc1C (stereo not drawn)	-71.3
O=C(NN1CC(C(=O)OCc2ccc(Br)cc2)CC1=O)c1ccccc1 (stereo not drawn)	-21.2
COc1ccc(C)cc1NC(=O)CSCc1ccccc1C	-4
O=C(CN1CCN(C(=O)C2CCCO2)CC1)Nc1ccc(Br)cc1 (stereo not drawn)	-70
N#Cc1ccc(CN2CCN(C(=O)c3cccc(S(=O)(=O)N4CCCCCC4)c3)CC2)cc1	-75.8
[O-][N+]1=C(c2cccs2)CN(O)C1	8.57
CCOc1ccccc1CN1CCN(CC2=Cc3cc(OC)ccc3OC2)CC1CCO (stereo not drawn)	-83.3
COc1cc(C(CCN2CCCC2)c2c(OC)cc(OC)c3ccc(=O)oc23)cc(OC)c1OC (stereo not drawn)	-69.2
Cc1cc(-c2ccc(C)c(S(=O)(=O)N3CCN(c4ccccn4)CC3)c2)on1	-21.2
CCN(Cc1cccs1)C(=O)c1cccc(S(=O)(=O)N2CCN(C)CC2)c1	-14.1
Cc1c(Cl)cccc1NC(=S)NCc1ccccc1	16.5
CC(=O)n1cc(/C=C2/N=C(c3ccccc3)OC2=O)c2ccccc21	7.37
O=C(CCc1nnc(CCCCc2ccccc2)o1)NCCCc1cccnc1	-14.8

Compound	hERG current change (%, negative = inhibition) at 10uM [%]
CCCN(CCO)C1CCN(CCc2ccccc2)CC1	7.14
Clc1ccc(OCCN2CCCCC2)c(Cl)c1.O=C(O)C(=O)O	-16.2
CC(C)CN=CC1=C(O)c2ccccc2C1=O	-71.4
CC(C)CN(C(=O)c1cccc(S(=O)(=O)N2CCCCC2)c1)C1CCS(=O)(=O)C1 (stereo not drawn)	0.956
COc1cccc(CN(CC(=O)NCc2ccccc2)S(=O)(=O)CCl)c1	-16.8
COc1ccccc1OCc1nnc(SCC(=O)NCc2ccco2)n1-c1ccccc1	-9.19
Cc1cccc(C)c1-n1nnnc1C1(Nc2ccccc2)CCCCC1	-4.36
CCS(=O)(=O)N1CCN(c2ncnc3sc(C)c(C)c23)CC1	-53.7
O=C(CC1C(=O)NCCN1Cc1cccc(C(F)(F)F)c1)NCCc1cnccn1 (stereo not drawn)	7.22
O=C(c1ccc(S(=O)(=O)NCc2ccco2)cc1)N1CCN(c2ccc(F)cc2)CC1	-31.5
O=C(Cn1nnc(-c2ccccc2F)n1)OCC(=O)c1ccccc1	10.9
CCC1=Nc2cc(C(=O)NCCN3CCOCC3)ccc2Sc2ccc(C)cc21	-82.3
c1ccc(NC2=Nc3cccc4cccc2c34)cc1	1.71
CC(C)Cc1nnc(NC(=O)CCC(=O)N2CC(C)CC(C)C2)s1 (stereo not drawn)	-50.8
CC(=O)N1CCc2[nH]c3ccccc3c2C1	4.55
Cn1nnnc1SCC(=O)Nc1ccc(N2CCOCC2)cc1	5.57
O=C(c1cc([N+](=O)[O-])ccc1Cl)N1CCN(c2ccc([N+](=O)[O-])cc2)CC1	-73.6
CCOc1ccc(S(=O)(=O)N(CC(=O)NCc2ccncc2)c2ccc(C)cc2)cc1	-56.5
CCOC(=O)N1CCN(C(=O)C2CC(=O)N(c3ccc(C)cc3)C2)CC1 (stereo not drawn)	-47.9
COC(=O)C1=C(C)N(c2cccc(C(C)=O)c2)C(=O)C1	7.45
CCOc1c2ccccc2nn1CCOC	5.42
